Measured values from PubChem BioAssay.
Activity calls are given as the source filed them. No rule for the calls is given here.

Target: Pantothenate synthetase (Mycobacterium tuberculosis (strain ATCC 25618 / H37Rv)) (UniProt P9WIL5)
Assay: Coupled enzyme confirmation of inhibitors against recombinant Mtb PanC (AID 375);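 also: 0% = full reaction with vehicle and 100% = no enzyme background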
Settings: coupled enzyme assay; at 10 µM, hits give high values

Sequence of Pantothenate synthetase (Mycobacterium tuberculosis (strain ATCC 25618 / H37Rv)) (P9WIL5 whole entry, looked up): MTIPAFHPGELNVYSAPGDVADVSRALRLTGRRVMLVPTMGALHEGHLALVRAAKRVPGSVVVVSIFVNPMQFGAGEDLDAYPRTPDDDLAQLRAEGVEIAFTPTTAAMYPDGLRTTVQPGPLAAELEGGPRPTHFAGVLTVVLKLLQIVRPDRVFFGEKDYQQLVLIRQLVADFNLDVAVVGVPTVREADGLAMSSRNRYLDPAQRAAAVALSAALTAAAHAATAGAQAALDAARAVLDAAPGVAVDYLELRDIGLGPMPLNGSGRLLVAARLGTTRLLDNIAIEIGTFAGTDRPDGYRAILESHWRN

Row | Compound | inhibition
1 | COC(=O)c1ccc(CSc2nnnn2Cc2ccccc2)cc1 | 0% (inactive)
2 | O=S(=O)(c1ccc(S(=O)(=O)N2CCN3CCCC3C2)cc1)N1CCCC1 (stereo not given) | 0% (inactive)
3 | CC1(C)C2CCC1(C)C(OC(=O)CSc1nc(N)cc(=O)[nH]1)C2 (stereo not given) | 0% (inactive)
4 | CCOC(=O)c1cccc(NC(=O)CS(=O)(=O)Cc2nc(-c3cccc(OC)c3)oc2C)c1 | 0% (inactive)
5 | CCCOc1ccc2nc(NC(=O)OC)[nH]c2c1 | 0% (inactive)
6 | Cn1cc(-c2nc3ccccc3[nH]2)c2ccccc21 | 4% (inactive)
7 | Cc1noc(C)c1S(=O)(=O)NCCN1CCN(c2ccccc2)CC1 | 4% (inactive)
8 | COc1cc(NS(=O)(=O)N2CCCC2)cc(OC)c1OC | 0% (inactive)
9 | c1cnc(NCCNc2ncccn2)nc1 | 0% (inactive)
10 | O=C1C2C3C=CC(C3=C3CCCCC3)C2C(=O)N1c1ccccc1 (stereo not given) | 0% (inactive)
11 | Cc1cc(C)n2nc(SCc3cc(=O)n4ccccc4n3)nc2n1 | 0% (inactive)
12 | Cc1ccc(S(=O)(=O)NCCSc2nnnn2-c2ccc(C(N)=O)cc2)cc1 | 0% (inactive)
13 | CC1(C)NC(=O)N(CC(O)CN2CCCCC2)C1=O (stereo not given) | 0% (inactive)
14 | CCCSc1nnc(N2C(=O)CC(c3ccsc3)C3=C2CCCC3=O)s1 (stereo not given) | 0% (inactive)
15 | COc1ccc(CNc2nc(SCC(=O)NCc3ccco3)nc3ccccc23)cc1 | 10% (inactive)
16 | COc1ccccc1NS(=O)(=O)c1ccc(NC(=O)c2nc3ncccn3n2)cc1 | 0% (inactive)
17 | CCOc1ccc(CNc2ccc3c(c2)ncn3C)cc1 | 0% (inactive)
18 | CCN(CC(=O)NC(=O)NCc1ccco1)Cc1nc2ccccc2c(=O)[nH]1 | 0% (inactive)
19 | O=C(c1cccc2ccccc12)N1CCC(N2CCN(c3ccccc3)CC2)CC1 | 0% (inactive)
20 | CCCOC(=O)c1[nH]c2c(c1C)C(=O)CC(c1cc(OC)c(OC)c(OC)c1)C2 (stereo not given) | 0% (inactive)

Row | Compound | inhibition
21 | O=C(NCCN1CCOCC1)C1CCC(=O)N1Cc1ccccc1Cl (stereo not given) | 0% (inactive)
22 | O=C(CN1CCN(c2nc(-c3ccccc3)cs2)CC1)Nc1ccc2c(c1)OCO2 | 4% (inactive)
23 | O=C(O)CC1CCCC(c2ccccc2)C1=O (stereo not given) | 5% (inactive)
24 | CSc1nnc2c3ccccc3n(CCc3ccccc3)c2n1 | 0% (inactive)
25 | COc1ccc(Cc2nc3ccc(S(N)(=O)=O)cc3[nH]2)cc1OC | 0% (inactive)
26 | CC(N)C12CC3CC(C1)CC(C(C)N)(C3)C2 (stereo not given) | 0% (inactive)
27 | Cc1nc(NCc2ccco2)c2oc3ccccc3c2n1 | 4% (inactive)
28 | CCN(CC)C(=O)CSc1nc2ccc(NC(=O)CSc3nccn3C)cc2s1 | 7% (inactive)
29 | CCCC(=O)N1CC(=O)Nc2ccc(C)cc2C1c1ccc(F)cc1 (stereo not given) | 0% (inactive)
30 | O=C(COc1ccccc1)N1CCN(c2ncnc3c2cnn3-c2ccccc2)CC1 | 0% (inactive)
31 | Nc1nnc(SCc2cc3c(cc2Cl)OCO3)s1 | 7% (inactive)
32 | O=C(Cc1ccc(S(=O)(=O)N2CCCC2)s1)Nc1nc2c(s1)CCCC2 | 1% (inactive)
33 | Cc1nn(-c2ccccc2)c(C)c1/C=N/O | 0% (inactive)
34 | Cc1ccc(CNC(=O)COC(=O)c2c(C)noc2C)cc1 | 0% (inactive)
35 | COc1ccc(CNC(=O)c2nnn(Cc3ccc(OC)cc3)c2N)cc1 | 0% (inactive)
36 | CN(C)c1ccc(C=NCC2(O)CCOC(C)(C)C2)cc1 (stereo not given) | 3% (inactive)
37 | Cc1cc(C(C)(C)C)c(O)c(C)c1CC1=NCCN1 | 0% (inactive)
38 | O=S1(=O)CC(N2CCOCC2)c2ccccc21 (stereo not given) | 0% (inactive)
39 | CCCCn1c(=O)[nH]c(=O)c2c1nc(-c1ccncc1)n2CCOC | 1% (inactive)
40 | COc1ccc(OC)c(NC(=O)C2CCN(c3cc(-c4ccccc4)nc4ncnn34)CC2)c1 | 2% (inactive)
